Results on 59 compounds are retold here after PubChem BioAssay AID1047 (SRMLSC, 2008).

Screen size: about 1,500 compounds; about 1,400 (93%) were called active. So high a share suggests a set chosen from earlier hits. A selection follows. Potency and affinity values are given separately. Unmarked numbers belong to inactive results. The rule behind the calls is not given here.

This test in a line: viability of PTEN-deleted HCT116 cells – cell-based, HCT116 PTEN knockout, dose response (AID 1047). To be noted: CellTiter-Glo, 60 h; series mostly up to 30 µM; viability: at the top concentration. For orientation: ATP-based viability assays read luminescence as a measure of living cells.
Usually viability stands for a read-out of living cells in per cent, often relative to untreated cells. Regarding `Cc1sc2c(=O)n3c(nc2c1C(=O)NCCCN1CCOCC1)CCCCC3`, the “viability” value was 83.3%.

In the case of `CC(=O)ON1C(C)(C)CC(OC(=O)c2ccccc2)CC1(C)C`, the “viability” value is 91.2%.

In the case of `O=C(COC(=O)c1cccnc1Nc1cccc(C(F)(F)F)c1)NCc1ccc2c(c1)OCO2`, the “viability” value is 100%.

As for `CC(C)c1cc(=O)oc2c3c4c(cc12)CCCN4CCC3`, the “viability” value is 88.1%.

Take `CNC(=S)N/N=C(\C)c1ccc(N2CCOCC2)cc1`: the “viability” value is 95.4%.

Turning to `O=S(=O)(NCCc1csc(-c2cccnc2)n1)c1ccc2c(c1)OCCO2`, the “viability” value is 100%.

As to `COc1ccc(CCn2c(N)c(C(=O)NCc3ccco3)c3nc4ccccc4nc32)cc1OC`, the “viability” value is 82.2%.

On to `C=CCNc1nnc(SC2CC(=O)N(c3ccc(OC)cc3)C2=O)s1` (centres undefined), for which the “viability” value was 99.3%.

In the case of `OCCn1c(C(F)(F)F)nc2ccccc21`, the “viability” value was 104%.

Consider `O=C(Nc1ccccc1Cl)NC1(C(=O)N2CCCC2)CCCCC1`, for which the “viability” value is 106%.

In the case of `O=C(N/N=C/c1ccc(O)c(O)c1O)/C(=C/c1ccc([N+](=O)[O-])cc1)NC(=O)c1ccccc1`, the “viability” value was 81.5%.

Take `Cc1ccccc1NC(=O)c1ccc2c(c1)OCCO2`: the “viability” value was 91.1%.

`O=C(NNc1nc2cc3c(cc2s1)OCO3)c1cccc(F)c1`: the “viability” value was 92.5%.

For the compound `COc1cccc(OCC(=O)NN=C2c3ccccc3-c3ccccc32)c1`, the “viability” value was 105%.

For the compound `COc1ccc(C(=O)OC2CCN(c3ncc(C(F)(F)F)cc3Cl)CC2)cc1`, the “viability” value was 97.8%.

As for `O=C1[C@H]2[C@H]3[C@H](O)[C@H](O)C/C(=N\OC[C@@H](O)COCc4ccco4)[C@@H]3CC[C@H]2C(=O)N1c1ccc(F)cc1F`, the “viability” value was 107%.

On to `COC(=O)COc1ccc(S(=O)(=O)NCc2ccncc2)cc1`, for which the “viability” value is 111%.

On to `c1ccc2c(c1)CCCC2C1=NCCN1` (centres undefined), for which the “viability” value was 94.9%.

As for `CC(C[N+](C)(C)C)OC(N)=O` (centres undefined), the “viability” value was 102%.

For the compound `CCOc1c(OC)ccc2c3c(c(=O)oc12)CCCC3`, the “viability” value is 95.5%.

With `OC1C2CN3CCN(C2)CC1(Cc1ccccc1)C3` (centres undefined), the “viability” value is 88.9%.

With `Cc1cc(NC(=O)c2sc(Nc3cccc(C(F)(F)F)c3)nc2N)no1`, the “viability” value is 86.6%.

For the compound `Cc1[nH]nc2c1C(c1ccsc1C)C(C#N)=C(N)O2` (centres undefined), the “viability” value was 89.2%.

For the compound `CCC(C)C1C(C#N)=C(N)Oc2n[nH]c(C)c21` (centres undefined), the “viability” value is 80.5%.

As to `CCOC(=O)N1CCN(C(=O)c2nn(-c3ccc(C)cc3)c(=O)c3c2c2ccccc2n3C)CC1`, the “viability” value was 89.2%.

For the compound `COc1ccc(C(=O)OCC(=O)c2cc(OC)ccc2OC)c(OC)c1`, the “viability” value was 89.9%.

On to `CCOc1ccc(N(CC(=O)NC2CCCCCC2)S(=O)(=O)c2c(C)noc2C)cc1`, for which the “viability” value is 96.9%.

Consider `CCCCCn1c(Sc2ccccc2)nc2c1c(=O)[nH]c(=O)n2C`, for which the “viability” value was 81.8%.

Take `CCN(CCNC(=O)Nc1ccc(Cl)cc1)c1ccccc1`: the “viability” value is 99.6%.

For the compound `O=C(c1nnc(Cc2ccc(Cl)cc2)o1)N1CCc2ccccc2C1`, the “viability” value is 98.8%.

`CN(C)S(=O)(=O)c1cccc(NC(=O)COC(=O)c2cccc(S(=O)(=O)N3CCc4ccccc4C3)c2)c1`: the “viability” value was 96.8%.

For `CCOC(=O)c1[nH]c2ccc(OC)cc2c1NC(=S)N1CCN(c2ccccc2)CC1`, the “viability” value was 88.3%.

For the compound `Cc1cc(C)n(C(=O)CNc2ccc(C)c(C)c2)n1`, the “viability” value was 92.2%.

Consider `O=C(NCc1ccco1)C1CCN(S(=O)(=O)Cc2ccccc2)CC1`, for which the “viability” value was 98.2%.

With `COc1ccc(Nc2oc(COc3ccc(Cl)cc3)nc2C#N)cc1`, the “viability” value is 90.4%.

On to `COc1ccc(-c2cc(C(F)F)n3ncc(C(=O)n4ccnc4C)c3n2)cc1`, for which the “viability” value was 89.9%.

Regarding `COC(=O)C1=C(C)N(c2ccc(F)c(Cl)c2)C(=O)C1`, the “viability” value is 82.7%.

On to `COc1cc(SC#N)ccc1N=Cc1c(C)[nH]n(-c2cccc3ccccc23)c1=O`, for which the “viability” value was 82.9%.

For `COc1ccccc1CN=Cc1[nH]c2ccc(Br)c(Cl)c2c1O`, the “viability” value is 89.1%.

Take `CCOC(=O)c1c(C2COc3ccccc3O2)csc1NC(=O)c1ccccc1` (centres undefined): the “viability” value was 84.2%.

For the compound `O=C(CSc1ncnc2c1nnn2-c1ccc(F)cc1)NCC1CCCO1` (centres undefined), the “viability” value is 86.8%.

On to `COC(=O)Nc1nc2c(s1)CCCC2`, for which the “viability” value was 96.2%.

Turning to `Cc1cc(C)c2c(=O)n(CC(=O)NCCCN3CCOCC3)sc2n1`, the “viability” value is 90.3%.

Regarding `CN1/C(=C\C(=S)NC(=O)c2ccc([N+](=O)[O-])cc2)C(C)(C)c2ccccc21`, the “viability” value is 87.3%.

For `COc1ccc(NC(=O)CCCn2c(=O)c3sccc3n(Cc3ccccc3)c2=O)cc1`, the “viability” value is 94%.

Take `COC(=O)C1=C(C)N(Cc2ccco2)C(=O)N[C@@H]1c1cccc(C(F)(F)F)c1`: the “viability” value is 84.9%.

For `CC(C)(C)c1ccc(CNc2ccc([N+](=O)[O-])cn2)cc1`, the “viability” value was 95%.

As to `Cc1cc(Nc2ccccc2)nn1C(=O)c1ccccc1`, the “viability” value is 91.5%.

In the case of `COc1ccc(C(=O)CCN2CCCCCC2)cc1`, the “viability” value was 85.5%.

For `O=C(NCCOc1ccccc1)C(c1ccccc1)c1ccccc1`, the “viability” value is 98.4%.

Turning to `CCCCNS(=O)(=O)c1ccc2nc(-c3cccnc3)cc(C(=O)NC3CC3)c2c1`, the “viability” value is 89.9%.

Consider `CCN(CC)S(=O)(=O)c1ccc(-c2nnc(SCc3nnc(-c4ccccc4)o3)o2)cc1`, for which the “viability” value was 90.7%.

As for `C=C1C(O)C[C@H]2C(=C)CCC3[C@H](OC(=O)[C@]3(O)CO)[C@@H]12` (some centres undefined), the “viability” value was 97.3%.

As to `O=S(=O)(c1cccc2ccccc12)N1CCSC1`, the “viability” value is 99.6%.

`COCCn1c(=NC(=O)CSCC(=O)Nc2cc(C)on2)sc2cc(C(=O)OC)ccc21`: the “viability” value was 99.8%.

As to `O=C(CCNc1cc(Cl)cc(Cl)c1)c1ccco1`, the “viability” value is 92.8%.

Regarding `c1ccc(-c2cc3n(c2)CCc2ccccc2-3)cc1`, the “viability” value was 87.2%.

For `[N-]=[N+]=NC1C[C@H](n2ccc(=O)[nH]c2=O)O[C@@H]1CO` (some centres undefined), the “viability” value is 102%.

Consider `O=C(Nc1cccc(C(F)(F)F)c1)NC1CCCCC1`, for which the “viability” value was 83.1%.
